KB-3-1 tox = qHTS assay for MDR1-selective chemotherapeutics: Primary screen using the parental adenocarcinoma cell KB-3-1 | AID 1347075, 2019 | Potency, µM (titrated, usually from 46.1 µM), most hits filed as cytotoxic | KB-3-1 viability, CellTiter-Glo ATP luminescence, 72 h | 1.4% of 400,000 active; also: potency is read from the fitted curve at half-maximal effect; % is scaled to controls: 0 for no effect and ±100 for the full control effect; nearly all actives have a fitted effect of over 60% in size
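KB-3-1 cells, DMEM (no phenol red) + 10% FBS; compound by pin transfer, 72 h, 37 °C. Readout: CellTiter-Glo luminescence after 10 min. Data normalized, curve-fitted.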
KB-V1 cytotox = qHTS assay for MDR1-selective chemotherapeutics: Primary screen using the drug-selected MDR subline cells KB-V1 | 3.4% of 400,000 active | Potency, µM (highest dose often 46.1 µM), most hits filed as cytotoxic | KB-V1 MDR cells viability, CellTiter-Glo, 72 h | AID 1347076, 2019; also: potency is read from the fitted curve at half-maximal effect; % is scaled to controls: 0 for no effect and ±100 for the full control effect; nearly all actives have a fitted effect of over 60% in size
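KB-V1 cells (P-gp-expressing MDR subline of KB-3-1) in phenol-red-free DMEM with 10% FBS were exposed to library compounds over a concentration series for 72 h at 37 degrees C. Viability read by CellTiter-Glo luminescence; concentration-effect curves fitted after normalization.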
hERG WT inh = qHTS for Inhibitors of KCHN2 3.1: Wildtype qHTS; activity change, % at 1.84 µM; 0.37% of 340,000 active; U2OS, BacMam KCNH2, thallium flux FluxOr; hits give low values;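 active = maximum activity change below -70%; inconclusive = maximum activity change between -70% and -50%; inactive = maximum activity change above -50%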; also: % is scaled to controls: 0 for no effect and ±100 for the full control effect
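U2OS cells transduced with wild-type KCNH2 virus are loaded with FluxOr dye for 45 min, and thallium flux is measured in kinetic reads before and after stimulation buffer. Rate constants are normalized to DMSO controls.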
KCNH2 3.1 inh = qHTS for Inhibitors of KCHN2 3.1: Mutant qHTS | activity change, % (tested at about 1.8 µM) | 0.95% of 340,000 active | U2OS KCNH2 3.1, thallium flux FluxOr; hits give low values | Potassium voltage-gated channel subfamily H member 2, brain isoform KCNH2 3.1 (human);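 active = maximum activity change below -70%; inconclusive = maximum activity change from -70% to -50%; inactive = maximum activity change above -50%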;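 also: thallium influx rate constant from kinetic fluorescence after stimulation buffer; % is scaled to controls: 0 for no effect and ±100 for the full control effect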
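Thallium flux via FluxOr fluorescence (Red40 quencher, 45 min loading) in U2OS cells virally expressing the KCNH2 3.1 isoform (1.77 x 10^8 /mL virus, overnight at 37 C). Rate constants from 2-min kinetic reads post-stimulation, normalised to positive and negative controls.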
SW480 rereplic = A quantitative high throughput screen for small molecules that induce DNA re-replication in SW480 colon adenocarcinoma cells; SW480 DNA re-replication, Hoechst DNA content imaging, 48 h; Potency, µM (highest dose often 46.1 µM), without a hit: at the top dose re-replication activation, usual class: activators; 1.8% of 340,000 active; AID 624297, 2012; also: potency is read from the fitted curve at half-maximal effect; % of control where 0% means no effect; nearly all actives have a fitted effect of over 55% in size
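Per well, 250 cells were exposed to pinned compound for 48 hr. Nuclear DNA was visualised with Hoechst (40 min, 37 C) and total object intensity recorded by fluorescence scanning.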
MCF10A rerep = A quantitative high throughput screen for small molecules that induce DNA re-replication in MCF 10a normal breast cells | MCF 10A DNA re-replication, Hoechst nuclear intensity, 48 h | Potency, µM (series often up to 46.1 µM), without a hit: top-dose activity, positive = re-replication, usual class: activators | 2.9% of 350,000 active | AID 624296, 2012; also: potency is read from the fitted curve at half-maximal effect; % of control where 0% means no effect; nearly all actives have a fitted effect of over 50% in size
The depositor's hits bear a star; i = inactive; ? = inconclusive; · = not tested or not shown; ! = not confirmed by another sample; [ ] = remark or other dose. Most compounds without a hit are left out; they make up all but 7.6% or so of the library. Unless noted, calls follow the shape of the dose curve; as a rule, active = well fitted curve in the direction sought with a large enough effect; inconclusive = small, poorly fitted or top-dose-only effect, or another doubt; inactive = no such curve, though single readings can be large; an effect the other way counts as inactive or inconclusive.

SMILES | KB-3-1 tox | KB-V1 cytotox | hERG WT inh | KCNH2 3.1 inh | SW480 rereplic | MCF10A rerep
CCOC(=O)CN(C(=O)CSc1nnc(COc2ccc(OC)cc2)n1CC)c1ccccc1 | i | i | -4 | 5 | -4% | -4%
COc1ccc(C(C)(C)C)cc1NC(=O)c1cc(S(=O)(=O)N(C)C)ccc1N1CCCC1 | i | 23µM* | 5 | ? | 1% | 8%
Cc1c(Cl)cccc1NC(=O)c1cc(-c2ccccc2O)n[nH]1 | i | i | -22 | -103* | -7% | 34%
O=C(NC1CCCC1)C(c1ccccn1)N(C(=O)c1csnn1)c1ccccc1F (stereo unspecified) | i | i | -19 | -1 | 2% | ?
COc1cc(NC(=O)CN2c3ccccc3CC2C)cc(OC)c1OC (stereo unspecified) | i | i | 2 | 6 | 1% | 19%
O=C(NCc1ccc2c(c1)OCO2)c1nc(S(=O)(=O)Cc2ccccc2)ncc1Cl | 21µM* | ? | -3 | 8 | ? | ?
COc1ccc(O)c(/C=N/NC(=S)Nc2cccc(S(=O)(=O)N(C)C)c2)c1 | i | 4.1µM* | -2 | -21 | ? | 15µM*
O=c1[nH]/c(=C/c2ccc3c(c2)OCO3)c(=O)[nH]/c1=C\c1ccc2c(c1)OCO2 | ? | i | · | · | · | ·
O=c1oc2ccccc2c(Nc2ccc(Cl)cc2)c1[N+](=O)[O-] | ? | i | -8 | 4 | 5% | ?
OC[C@@H]1[C@@H](c2ccc(Cl)cc2)C(c2ccc(F)cc2)=NN1c1ccccc1 | i | i | -24 | -4 | 4.1µM* | 1.8µM*
CCN(CC)S(=O)(=O)c1ccc2oc(C(=O)N3CCc4ccccc4C3)c(C)c2c1 | ? | 9.2µM* | 21 | · | -2% | 19%
CCOc1ccccc1NC(=S)N1CCC(c2nc3ccccc3o2)CC1 | i | i | -1 | 15 | -1% | 11%
CCOC(=O)c1c(C)[nH]c(C)c1S(=O)(=O)NC(C)Cc1ccco1 (stereo unspecified) | i | i | 5 | -80* | -13% | 2%
CC[n+]1ccccc1/C=C/c1ccc(N(C)C)cc1 | 1.3µM* | i | 2 | -7 | -4% | ?
CN(C)C(=O)COc1ccccc1C(=O)OCC(=O)Nc1ccc(Oc2ccc(Br)cc2)cc1 | i | i | · | · | · | ·
CN(C)S(=O)(=O)c1cccc(C(=O)NCC(C)(C)CNC(=O)c2cccc(S(=O)(=O)N(C)C)c2)c1 | i | i | -5 | 9 | -7% | 5%
CCCCSc1nnc(CNC(=O)C23CC4CC(CC(C4)C2)C3)n1Cc1ccccc1 | ? | 2.6µM* | 6 | -17 | 13% | ?
O=C(Cn1cnc2c(cnn2-c2ccccc2)c1=O)N1CCN(c2ccc(F)cc2)CC1 | i | ? | 0 | -21 | -5% | -2%
O=C(Nc1cc(Cl)ccc1-n1cncn1)c1cn2ccccc2n1 | i | i | -8 | 15 | 9% | 0%
Cc1cc(C)c(CN2CCC(CO)(CCOc3ccccc3)CC2)cc1C | i | i | -35 | -111* | ? | ?
CS(=O)(=O)N1c2ccccc2[C@@]2(Br)C[C@H]3C(=O)N[C@@H](Cc4ccccc4)C(=O)N3[C@@H]12 | i | i | -10 | 5 | 1% | 1%
CC1CCCC(N2CCN(C(=O)c3ccc([N+](=O)[O-])cc3)CC2)C1 (stereo unspecified) | i | i | 1 | ? | 8.2µM* | ?
C=CCOC(=O)Nc1nc(CCNC(=O)OCc2ccccc2)c(C(=O)O)s1 | i | i | · | · | · | ·
COc1ccc(CNC(=O)COc2cc(=O)n(C)c3ccccc23)cc1 | i | ? | -3 | 0 | -3% | 0%
COc1cccc(/C=N/Nc2ccnc(=O)[nH]2)c1O | 4.6µM* | ? | 2 | 2 | ? | ?
SMILES | KB-3-1 tox | KB-V1 cytotox | hERG WT inh | KCNH2 3.1 inh | SW480 rereplic | MCF10A rerep
CNC(=S)NNC(=O)c1oc2nc(-c3ccccc3)cc(C)c2c1N | i | i | 1 | 6 | 6.5µM* | 2.6µM*
CCN(CC)c1ccc(NC(=O)c2ccc(=O)[nH]c2)cc1S(=O)(=O)Nc1ccccc1OC | 10µM* | i | -13 | -1 | ? | ?
CC(C)Oc1ccc(Cl)cc1Nc1nc(NCCO)nc(N2CCCC2)n1 | i | ? | · | · | ? | 23µM*
Cc1ccc(C(=O)OCC(=O)Nc2c(C)n(C)n(-c3ccccc3)c2=O)cc1[N+](=O)[O-] | i | i | 4 | -6 | -20% | 6%
N#CC1=C(N)OC2=C(CCc3ccccc32)C1c1ccccc1 (stereo unspecified) | 0.58µM* | 1.5µM* | -8 | 7 | 0.73µM* | ?
O=C(c1ccco1)N1CCN(c2ncnc3c2nnn3Cc2ccccc2Cl)CC1 | i | 5.8µM* | -4 | 13 | -16% | -8%
CC1CC(C)CN(CCCNC(=O)CCC(=O)N2CCOc3ccccc32)C1 (stereo unspecified) | i | i | 9 | -14 | -5% | -3%
O=C(Cc1ccc(NC(=O)C2CCN(C(=O)C3CCCC3)CC2)cc1)Nc1ccc(C(=O)N2CCOCC2)cc1 | i | i | -16 | -5 | 2% | 2%
Cn1c(Cn2c(=O)sc3ccccc32)nnc1SCC(=O)N1CCN(c2ccccc2)CC1 | i | i | 4 | -22 | 3% | -2%
CCC1=Nc2cc(C(=O)NCc3ccccc3Cl)ccc2Sc2ccc(C)cc21 | 3.7µM* | ? | · | · | · | ·
Cc1cc(C)c(NC(=O)COC(=O)C2CCCCC2)c(C)c1 | i | i | 6 | 11 | ? | 4%
O=C(Nc1ccc(Cl)cc1)c1cc(S(=O)(=O)N2CCc3ccccc32)ccc1F | i | ? | · | · | · | ·
COc1cc(C)ccc1OCCOc1ccccc1Cl | i | i | 5 | -17 | 2% | 2%
O=c1ccn(Cc2ccccc2)c(=O)n1Cc1ccccc1 | i | i | 7 | · | -9% | 21µM*

Screening data from PubChem.
